# Results as given in PubChem BioAssay (NCI).
# About 83,000 compounds went through this panel and 20% of them were active in at least one assay; those are over-represented in the sample as a whole.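 Single-concentration screen, 48 h exposure, 96-well plates. Endpoint: percent growth. Below 10 = active.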 Calls of active or inactive are those of the source.
# System: SW-620 colon
# Assay: NCI-60 one-dose screen, 48 h (100 = growth as untreated, 0 = no growth, -100 = all killed)
# Settings: 10 µM unless noted
row,Compound,growth
1,O=C1Nc2ccccc2/C1=C/C(=O)c1ccc(N2CCOCC2)cc1,51.6% (inactive)
2,COc1ccc2nc3c(cc2c1)C(=O)CC(C(F)(F)F)C3 (stereo not drawn),41.5% (inactive)
3,CNC(=O)c1cc(Oc2ccc3nc(NC(=O)c4ccc5ncccc5c4)sc3c2)ccn1,112% (inactive)
4,N#Cc1c(Cl)nc(SCC2CO2)nc1-c1ccccc1 (stereo not drawn),111% (inactive)
5,CCCCCCCCCN(CCCCCCCCC)C(C)C(=O)c1ccc2cc(Br)c3ccccc3c2c1 (stereo not drawn),67% (inactive)

# System: MCF7 breast
# Assay: as above
# Settings: 10 µM unless noted
row,Compound,growth
1,O=[N+]([O-])c1cc([N+](=O)[O-])c(C(F)(F)F)cc1NN=C(c1ccc(O)cc1)c1ccc(O)cc1,-10.1% (active)
2,O=C(COc1cccc(/C=C2\Oc3ccccc3C2=O)c1)c1ccc([N+](=O)[O-])cc1,50.7% (inactive)
3,COc1cc(NCc2cn(-c3ccc(C(=O)O)cc3)nc2-c2ccc(C(=O)O)cc2)cc(OC)c1OC,93.3% (inactive)
4,COc1ncc(-c2ccc3nccc(C#CCCCCC(=O)NO)c3c2)cc1NS(=O)(=O)c1ccc(F)cc1F,2.33% (active)
5,O=C(O)CSCc1nnc2n(Cc3ccccc3)c(=O)c3c4c(sc3n12)CCCC4,110% (inactive)
6,C[C@]12CCc3nc(Nc4ccccc4)sc3C1=CC[C@@H]1[C@@H]2CC[C@]2(C)/C(=N/NC(N)=S)CC[C@@H]12,24.3% (inactive)
7,C=C(C)C1CCC2(C(=O)O)CCC3(C)C(CCC4C5(C)CCC(OC(=O)NCc6ccccc6)C(C)(C)C5CCC43C)C12 (stereo not drawn),35.9% (inactive)
8,CC(C)=CCC[C@](C)(O)[C@H]1CC[C@]2(C)[C@@H]1CC[C@@H]1[C@@]3(C)CC/C(=N/O)C(C)(C)[C@@H]3CC[C@]12C,10% [100 µM] (inactive)
9,N#CC1C(=O)NC(c2ccccc2[N+](=O)[O-])c2sc3c(F)cccc3c21 (stereo not drawn),23.4% (inactive)
10,Brc1ccc(-c2nnc3c4[nH]ccc4ncn23)cc1,75.8% (inactive)
11,CCCCCCCCCCCCNC(=S)N/N=C/c1ccccc1O,51% (inactive)
12,CC1(C)CC[C@]2(C(=O)O)CC[C@]3(C)[C@H](CC[C@@H]4[C@@]5(C)CCC(=O)C(C)(C)[C@@H]5CC[C@]43C)[C@H]2[C@H]1OC(=O)C(F)(F)F,-40.1% [100 µM] (active)
13,C#CCNC(=O)CC[C@@H](C)[C@H]1CC[C@H]2[C@@H]3CC[C@@H]4CC(=O)CC[C@]4(C)[C@H]3CC[C@]12C,-6.31% [100 µM] (active)
14,C=C(C)[C@@H]1CC[C@]2(C)[C@H](CC[C@@H]3[C@@H]([C@@](C)(O)CCC=C(C)C)CC[C@]32C)[C@@]1(C)CCC(=O)O,7.92% [100 µM] (active)
15,CCOC(=O)COc1ccc2c(c1)O/C(=C\c1ccc(O)cc1)C2=O,105% (inactive)
16,O=c1c2c3c(sc2n2cnnc2n1Cc1ccccc1)CCCC3,96.6% (inactive)
17,CC(C)CSc1ncnc2nc[nH]c12,97.1% (inactive)
18,O=C(Oc1ccc(Cl)cc1[N+](=O)[O-])Oc1ccc(Cl)cc1[N+](=O)[O-],103% (inactive)
19,CCOC(=O)c1nn(C2CCCCO2)c2ccc(NC(=O)CSc3nc4ccccc4c(=O)[nH]3)cc12 (stereo not drawn),92.1% (inactive)

row,Compound,growth
1,COc1ncc(-c2ccc3nccc(C#CCCCCC(=O)O)c3c2)cc1NS(=O)(=O)c1ccc(F)cc1F,6.95% (active)
2,CCN(CC)CCS(=O)(=O)CCNc1ccnc2cc(Cl)ccc12,26.9% (inactive)
3,Cc1cc(N2CCCCCC2)nc(N2CCN(CC(=O)Nc3ccc4c(ccn4Cc4ccccc4)c3)CC2)n1,24.1% (inactive)
4,COc1cc(-c2cc(-c3ccc(Nc4ncnc5cc(Cl)ccc45)cc3)nc(N3CCCCC3)n2)cc(OC)c1OC,86.6% (inactive)
5,O=C(Nc1cccc2cccnc12)c1cc(C(=O)c2ccc(Cl)cc2)n2ccc(-c3ccncc3)cc12,98.3% (inactive)
6,O=C1/C(=C/c2cccc(OCc3ccccc3)c2)Oc2cc(OCCN3CCCCC3)ccc21,50.7% (inactive)
7,COc1cc2c(c(OC)c1OC)-c1ccc(NNC(N)=S)c(=O)cc1[C@@H](NC(C)=O)CC2,10.1% (inactive)
8,CCOC(=O)c1nn(C2CCCCO2)c2ccc(NC(=O)CN3CCOCC3)cc12 (stereo not drawn),97.3% (inactive)
9,O=S(=O)(NCc1ccccc1)c1ncnc2nc[nH]c12,98.1% (inactive)
10,COc1ccccc1S(=O)Nc1ccccc1 (stereo not drawn),95.1% (inactive)
11,CC(=O)n1cc(C=O)c2ccccc21,94.8% (inactive)
12,CC(C)=CCC[C@](C)(O)[C@H]1CC[C@]2(C)[C@@H]1CC[C@@H]1[C@@]3(C)CC[C@H](OC(=O)CCC(=O)O)C(C)(C)[C@@H]3CC[C@]12C,15.8% [100 µM] (inactive)
13,COc1ccc(C2NC(=O)C(C#N)c3c2sc2c(F)cccc32)cc1 (stereo not drawn),32.7% (inactive)
14,Cc1ccc(NC(=O)N[C@@H](Cc2cc(F)cc(F)c2)C(=O)N[C@@H]2C(=O)N3CCC[C@H]3C(=O)N3CCCC[C@H]3C(=O)N[C@@H](C)C(=O)N3C[C@H](C)C[C@H]3C(=O)O[C@H]2C)cc1,23.1% (inactive)
15,O=C1Nc2ccccc2/C1=C/C(=O)c1ccc(N2CCOCC2)cc1,79.5% (inactive)
16,COc1ccc2nc3c(cc2c1)C(=O)CC(C(F)(F)F)C3 (stereo not drawn),83.1% (inactive)
17,CNC(=O)c1cc(Oc2ccc3nc(NC(=O)c4ccc5ncccc5c4)sc3c2)ccn1,88% (inactive)
18,N#Cc1c(Cl)nc(SCC2CO2)nc1-c1ccccc1 (stereo not drawn),83.9% (inactive)
19,CCCCCCCCCN(CCCCCCCCC)C(C)C(=O)c1ccc2cc(Br)c3ccccc3c2c1 (stereo not drawn),97.7% (inactive)
